A short description of assay [1]: qHTS assay for measurement of the activity of small molecule inhibitors on Zika virus induced Caspase-3 activity in human iPSC derived neural progenitor cells (hNPCs) (AID 1224857). Further: % of control where 0% means no effect; nearly all actives have a fitted effect of over 65% in size. In short, it runs like this: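 Values are percent inhibition of virus-induced caspase-3/7 signal, scaled between uninfected cells and ZIKV-infected cells. Infection used 2 FFU/cell for 6 h after 1 h compound exposure.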

Assay [2] can be described thus: qHTS assay for measurement of the activity of small molecule inhibitors on Zika virus induced Caspase-3 activity in human astrocytoma cells (AID 1224859).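 Further: plate controls were ZIKV-infected untreated cells for no effect and uninfected cells for full effect.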 Summed up: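 Compound added 1 h pre-infection; ZIKV 2 FFU/cell on SNB-19 cells, 6 h, 37 C/5% CO2. Caspase-Glo 3/7 luminescence; values as % inhibition of ZIKV-induced caspase activity.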
Assay [3] is described as follows: qHTS assay to identify small molecule inhibitors of chordoma cells - UCH-1 (AID 1259355). Further: on the % scale 0 is the no-effect control and ±100 the full control effect; nearly all actives have a fitted effect of over 55% in size. In short, it runs like this:
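Screening used approved and investigational drugs in 15-point titration against 800 seeded cells per well. A fixed combination of auranofin with camptothecin, doxorubicin, rubitecan and topotecan followed compound addition, and growth was scored by CellTiter-Glo after 48hr.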
In general terms: Quantitative high-throughput screening tests each substance at several concentrations.

A short description of assay [4]: qHTS assay to identify small molecule inhibitors of chordoma cells - UCH-2 (AID 1259356). Further: potency means the concentration at half of the fitted maximal effect. On activity change, negative = inhibition: series mostly up to about 46 µM; on the % scale 0 is the no-effect control and ±100 the full control effect.
A short description of assay [5]: P-glycoprotein substrates identified in KB-8-5-11 adenocarcinoma cell line, qHTS therapeutic library screen (AID 1346987). Further: nearly all actives have a fitted effect of over 65% in size. Further: potency means the concentration at half of the fitted maximal effect. Summed up: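 Human cervical adenocarcinoma KB-8-5-11 cells, selected in colchicine to over-express P-gp and assayed without it, were exposed for 72 h to titrated compounds. An ATP-based luminescent viability signal gave AC50.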
A short description of assay [6]: NS1 protein of Zika virus - qHTS assay to identify small molecule inhibitors in human HEK 293 cells (AID 1347053).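 Further: series mostly up to about 46 µM; plate controls were infected untreated cells for no effect and uninfected cells for full effect; nearly all actives have a fitted effect of over 55% in size.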 In short, it runs like this:
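TR-FRET signal from two anti-ZIKV NS1 antibodies quantified NS1 in HEK 293 cells 24 h after MR766 infection at MOI = 0.5; compounds were added 1 h before virus. Uninfected cells and infected cells defined the NS1 normalization range.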

Assay [7] is described as follows: qHTS Assay for Identifying Gametocytocidal Compounds (AID 743244).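 Further: on the % scale 0 is the no-effect control and ±100 the full control effect; actives lower the fluorescent signal which means gametocytes are killed.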 The settings on record: P. falciparum 3D7 stage III-V gametocytes, alamarBlue, 72 h; max response: stronger effect = lower value. Summed up: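 Stage III–V gametocytes of P. falciparum 3D7 were seeded at 20,000 cells/well onto pre-dispensed compounds. After 72 h, 37 °C, 5% CO2, alamarBlue was added for another 24 h.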

A short description of assay [8]: Natriuretic polypeptide receptor (hNpr1) antagonism - Pilot counterscreen GloSensor control cell line (AID 1347045; calls by dose curve; further: series mostly up to about 38 µM; on the % scale 0 is the no-effect control and ±100 the full control effect). Summed up:
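The SNP-driven cGMP luminescence signal (50 uM, 20 min, room temperature) was measured in GloSensor HEK293 control cells. Compounds were tested as a LOPAC titration series and preincubated for 30-50 min.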

Assay [9] addresses Atrial natriuretic peptide receptor 1 (Homo sapiens) (UniProt P16066). The experiment in a line: Natriuretic polypeptide receptor (hNpr1) antagonism - Pilot screen (AID 1347049; calls by dose curve;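 further: agonist-evoked cGMP luminescence read 20 min after hNppA addition; series mostly up to about 58 µM; on the % scale 0 is the no-effect control and ±100 the full control effect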). In short, it runs like this:
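cGMP-sensor HEK293/hNpr1 cells, 1500/well, plated overnight at 37C. 2% GloSensor reagent, 2 h RT. Compound (23 nL pin transfer) 30 min RT, baseline luminescence pre-read. 0.1 nM hNppA, 20 min RT, post-read.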

In assay [10] the target is Atrial natriuretic peptide receptor 2 (Homo sapiens) (UniProt P20594). The experiment in a line: Natriuretic polypeptide receptor (hNpr2) antagonism - Pilot subtype selectivity assay (AID 1347050; calls by dose curve; further: on the % scale 0 is the no-effect control and ±100 the full control effect). In short, it runs like this:
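Luminescence from a genetically encoded cGMP luciferase biosensor in hNpr2-expressing HEK293 cells is read before and 20 min after adding 1 nM hNppC. Test compounds, in interplate 1:5 titrations, are added 30-50 min ahead of the agonist.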

SMILES strings stand for the structures. Several values for one entry are separate records, joined by “and”; a condition that tells them apart may be missing. Identical values can stand only once. Values without a mark were called inactive. Records with an inconclusive call do not appear. Activity calls are given as the source filed them. Unless noted, the call rests on the fitted dose curve; in most records, active means well fitted curve in the direction sought with a large enough effect; inconclusive means small, poorly fitted or top-dose-only effect, or another doubt; inactive means no such curve, though single readings can be large; an effect the other way counts as inactive or inconclusive.

Chain of Atrial natriuretic peptide receptor 2 (Homo sapiens) (P20594 whole entry, looked up): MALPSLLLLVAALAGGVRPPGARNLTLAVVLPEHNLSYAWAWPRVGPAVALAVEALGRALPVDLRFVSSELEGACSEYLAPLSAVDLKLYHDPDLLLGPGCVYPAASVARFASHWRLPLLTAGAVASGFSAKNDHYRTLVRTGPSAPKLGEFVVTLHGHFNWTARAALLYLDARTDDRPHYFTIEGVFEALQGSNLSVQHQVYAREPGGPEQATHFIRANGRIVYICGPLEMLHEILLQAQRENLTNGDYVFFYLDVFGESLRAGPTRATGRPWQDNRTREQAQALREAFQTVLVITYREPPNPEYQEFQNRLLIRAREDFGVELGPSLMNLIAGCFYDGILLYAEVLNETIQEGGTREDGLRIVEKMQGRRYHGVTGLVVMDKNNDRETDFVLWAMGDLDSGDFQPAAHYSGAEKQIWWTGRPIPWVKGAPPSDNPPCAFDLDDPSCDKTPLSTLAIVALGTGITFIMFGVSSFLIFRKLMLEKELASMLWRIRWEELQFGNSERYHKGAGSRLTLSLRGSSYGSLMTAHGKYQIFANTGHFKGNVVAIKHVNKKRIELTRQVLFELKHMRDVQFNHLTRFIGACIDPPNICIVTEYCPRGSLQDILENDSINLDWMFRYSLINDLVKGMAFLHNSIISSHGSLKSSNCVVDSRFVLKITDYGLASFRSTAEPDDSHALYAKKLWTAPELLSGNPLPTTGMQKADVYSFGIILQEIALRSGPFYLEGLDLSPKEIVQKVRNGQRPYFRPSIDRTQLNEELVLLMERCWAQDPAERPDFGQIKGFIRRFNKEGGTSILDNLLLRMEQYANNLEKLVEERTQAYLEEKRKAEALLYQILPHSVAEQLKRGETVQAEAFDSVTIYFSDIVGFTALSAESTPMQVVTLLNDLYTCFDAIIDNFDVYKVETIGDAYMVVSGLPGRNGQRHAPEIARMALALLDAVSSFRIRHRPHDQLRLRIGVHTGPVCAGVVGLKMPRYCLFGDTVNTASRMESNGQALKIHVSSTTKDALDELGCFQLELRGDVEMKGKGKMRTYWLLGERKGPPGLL
Chain of Atrial natriuretic peptide receptor 1 (Homo sapiens) (P16066 whole entry, looked up): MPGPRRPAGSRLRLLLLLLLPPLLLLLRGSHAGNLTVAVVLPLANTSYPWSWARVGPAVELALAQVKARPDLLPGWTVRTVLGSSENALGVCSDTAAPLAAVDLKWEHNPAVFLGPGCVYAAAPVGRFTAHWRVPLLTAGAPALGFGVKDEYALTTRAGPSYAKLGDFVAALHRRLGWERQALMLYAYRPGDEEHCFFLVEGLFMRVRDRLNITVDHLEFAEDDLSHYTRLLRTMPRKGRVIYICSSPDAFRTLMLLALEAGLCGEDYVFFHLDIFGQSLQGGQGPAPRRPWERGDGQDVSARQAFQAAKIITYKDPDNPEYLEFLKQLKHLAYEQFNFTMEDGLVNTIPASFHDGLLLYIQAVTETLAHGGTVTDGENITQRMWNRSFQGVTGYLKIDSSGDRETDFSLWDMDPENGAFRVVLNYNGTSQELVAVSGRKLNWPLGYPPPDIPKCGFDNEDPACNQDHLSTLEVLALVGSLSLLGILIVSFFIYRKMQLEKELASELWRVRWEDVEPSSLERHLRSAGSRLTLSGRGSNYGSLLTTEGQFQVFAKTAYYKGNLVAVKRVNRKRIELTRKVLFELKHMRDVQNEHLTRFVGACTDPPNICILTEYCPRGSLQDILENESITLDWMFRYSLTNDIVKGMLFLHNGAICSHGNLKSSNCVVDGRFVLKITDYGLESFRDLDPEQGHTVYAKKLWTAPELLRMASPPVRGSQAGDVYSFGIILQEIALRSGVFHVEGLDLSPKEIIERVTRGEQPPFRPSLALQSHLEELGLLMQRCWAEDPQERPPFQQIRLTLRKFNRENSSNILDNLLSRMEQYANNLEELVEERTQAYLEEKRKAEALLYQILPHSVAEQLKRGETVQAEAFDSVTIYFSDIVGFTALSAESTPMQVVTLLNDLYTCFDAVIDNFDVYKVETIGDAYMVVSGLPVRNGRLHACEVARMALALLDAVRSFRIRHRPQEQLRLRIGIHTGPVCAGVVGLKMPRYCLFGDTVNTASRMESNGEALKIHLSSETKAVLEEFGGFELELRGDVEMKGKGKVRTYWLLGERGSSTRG

Take `N/C(=N\N=C\c1ccc(Cl)cc1)N/N=C/c1ccc(Cl)cc1`: the Potency entry in assay [1], in assay [3], in assay [4], in assay [5] and in [6] was “inactive” each time. In assay [2], the result was inactive.

`O=C(O)CCC(=O)Nc1ccc(S(=O)(=O)Nc2nccs2)cc1`: the Potency entry in [1], in assay [3], in [4], in assay [5] and in [6] was “inactive” throughout. The compound was classed as inactive in [2].

As for `O=C(Oc1cccc2cccnc12)c1ccccc1`, the Potency entry in assay [1], in assay [3], in assay [4] and in assay [5] was “inactive” each time. The call in assay [2] was inactive.

On to `CC(C)(C)NC[C@H](O)COc1nsnc1N1CCOCC1`, for which the max response in assay [7] was -3.64%. Besides, the Potency entry in [1], in assay [3], in assay [4], in assay [5] and in assay [6] was “inactive” each time. Also, the compound was called inactive in assay [2], in assay [8], in assay [9] and in [10].

For the compound `CCN[C@@H]1C[C@H](N)[C@@H](OC2OC(CN)=CCC2N)[C@H](O)[C@H]1O[C@H]1OC[C@](C)(O)[C@H](NC)[C@H]1O` (some centres undefined), the activity change, negative = inhibition in assay [1] was 22% [at 0.568 µM]; in assay [2], 15.8% [at 0.568 µM]; in assay [6], -23.1% [at 0.593 µM]. In addition, the Potency entry in [3], in assay [4] and in assay [5] was “inactive” throughout.

On to `CN1CCC[C@@H]1CCO[C@](C)(c1ccccc1)c1ccc(Cl)cc1`, for which the Potency entry in assay [1], in [3], in assay [4], in assay [5] and in assay [6] was “inactive” each time. Also, in [2], the result was inactive.

Turning to `Cc1cccc(C)c1NC(=O)c1ccccc1C(=O)O`, the Potency entry in [1], in assay [3], in [4], in assay [5] and in assay [6] was “inactive” throughout. In addition, in [2], the outcome was inactive.

Consider `COc1cc(C(=S)N2CCOCC2)ccc1O`, for which the Potency result in assay [1], in assay [3], in [4], in [5] and in [6] was “inactive” throughout. For the same compound, the result in assay [2] was inactive.

For `CCOC(=O)[C@H](CCc1ccccc1)N[C@@H](C)C(=O)N1[C@H](C(=O)O)C[C@H]2CCCC[C@@H]21`, the max response in [7] is -0.763% and -2.8% and 30%. Further, the Potency result in assay [1], in assay [3], in assay [4], in assay [5] and in [6] was “inactive” each time. Besides, the call in [2], in assay [8], in [9] and in assay [10] was inactive.

For `Cc1cc2c(OCC(CNC(C)(C)C)OC(=O)c3ccccc3)cccc2[nH]1` (centres undefined), the Potency entry in assay [1], in assay [3], in assay [4], in assay [5] and in [6] was “inactive” in each case. For the same compound, the outcome in assay [2] was inactive.

On to `CCOC(=O)c1ccc(N)cc1`, for which the Potency result in [1], in [3], in assay [4], in assay [5] and in assay [6] was “inactive” throughout. In assay [2], the compound was classed as inactive.

`COc1cc(C)nc(-n2nc(C)cc2OC)n1`: the Potency entry in [1], in assay [3], in assay [4], in [5] and in assay [6] was “inactive” in each case. In [2], the call was inactive.

Take `CCCCC(CC)CN1CN(CC(CC)CCCC)CC(C)(N)C1` (centres undefined): the Potency entry in assay [1], in assay [3], in assay [4], in assay [5] and in assay [6] was “inactive” throughout. Further, in assay [2], the compound was classed as inactive.

On to `CCN(CC)CCNC(=O)COc1ccc(OC)cc1`, for which the Potency entry in [1], in assay [3], in assay [4], in assay [5] and in [6] was “inactive” in each case. Further, the compound was called inactive in [2].

For the compound `O=C(Nc1cccc(C2=NCCN2)c1)Nc1cccc(C2=NCCN2)c1`, the Potency result in assay [1], in [3], in assay [4], in assay [5] and in assay [6] was “inactive” each time. Moreover, in [2], the call was inactive.

As to `CCNC(=O)/C=C/c1cccc(Br)c1`, the Potency entry in assay [1], in assay [3], in assay [4], in [5] and in [6] was “inactive” in each case. In addition, the outcome in assay [2] was inactive.

Consider `CC(C)[N+](C)(C)CC(O)COc1cccc2ccccc12` (centres undefined), for which the Potency entry in assay [1], in [3], in assay [4], in assay [5] and in [6] was “inactive” each time. Besides, in [2], the compound was classed as inactive.

For the compound `Cc1cccc(C)c1NC(=O)CN1CCCC1`, the Potency result in assay [1], in assay [3], in [4], in assay [5] and in [6] was “inactive” in each case. Further, the call in assay [2] was inactive.

`CCN(CC)CCNc1ccc(CO)c2sc3ccccc3c(=O)c12`: the Potency entry in assay [1] and in assay [3] was “inactive” each time. Further, the compound was called inactive in [2]. Moreover, in [4], the Potency is 25.9 µM (active).

Regarding `CCCc1ncc(C[n+]2ccccc2C)c(N)n1`, the Potency entry in [1], in assay [3], in assay [4], in assay [5] and in assay [6] was “inactive” throughout. The compound was classed as inactive in assay [2].

Turning to `NCc1ccccc1Sc1ccccc1CO`, the Potency result in assay [1], in assay [3], in assay [4], in assay [5] and in assay [6] was “inactive” in each case. Moreover, in assay [2], the result was inactive.

Take `CCN(CC)CCNC(=O)c1cc(Br)c(N)cc1OC`: the Potency entry in assay [1], in assay [3], in assay [4], in assay [5] and in assay [6] was “inactive” in each case. The call in [2] was inactive.

Turning to `CC(C)NCC(O)c1ccc2ccccc2c1` (centres undefined), the Potency entry in assay [1], in assay [3], in assay [4], in assay [5] and in [6] was “inactive” throughout. For the same compound, in assay [2], the result was inactive.

As to `CCCCCCCCCCCCOCCOCCOCCOCCOCCOCCOCCOCCOCCO`, in assay [7], the max response is 14.7%. In addition, the Potency result in [1], in assay [3], in [4] and in assay [6] was “inactive” each time. The outcome in assay [2] was inactive. The Potency in assay [5] was 3.26 µM (active).

For `NC(N)=NCc1cccc(I)c1`, the max response in assay [7] is 10% and 7.9%. Further, the Potency result in assay [1], in assay [3], in assay [4], in assay [5] and in assay [6] was “inactive” each time. Also, the result in [2], in assay [8], in assay [9] and in [10] was inactive.

As for `C=C[C@H]1CN2CC[C@H]1C[C@H]2[C@H](O)c1ccnc2ccc(OC)cc12`, the Potency entry in assay [1], in assay [3], in assay [4], in assay [5] and in [6] was “inactive” throughout. In addition, the call in assay [2] was inactive.

Consider `CCCCC(CC)COC(=O)/C=C/c1ccc(OC)cc1` (centres undefined), for which the Potency result in assay [1], in assay [3], in assay [4], in assay [5] and in assay [6] was “inactive” throughout. Moreover, the call in [2] was inactive.

In the case of `NCCNC(=O)c1ccc(Cl)cn1`, the max response in assay [7] was -2.71%. Moreover, the Potency result in assay [1], in assay [3], in [4], in assay [5] and in assay [6] was “inactive” each time. Moreover, the compound was classed as inactive in assay [2].

Source of the values: PubChem BioAssay (NCATS).
